In the library only some 7.4% were active in any assay of this set; here they are far more common.
NPR1 antag: blocks ANP-stimulated signaling of human Npr1 receptor; P16066; HEK293 hNpr1 GloSensor cGMP, ANP-stimulated luminescence; Potency, µM (top dose mostly 46.3 µM), most hits filed as inhibitors; 1.6% of 76,000 active; AID 1347048; calls by dose curve; note: nearly all actives have a fitted effect of over 60% in size
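HEK293 cells stably expressing human Npr1 and cGMP GloSensor pGS-40F, loaded 2 h with 2% GloSensor reagent, given compound 30 min at room temperature. Luminescence read before and 20 min after 0.1 nM hNppA.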
HEK293 viab: counter-screen for SNCA expression inhibitors: cell viability. 0.12% of 150,000 active. HEK-293-SNCA-luc viability, GF-AFC fluorescence, 24 h. Potency, µM (titrated, usually from 57.1 µM), most hits filed as cytotoxic; note: nearly all actives have a fitted effect of over 30% in size
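Cytotoxicity counterscreen: after 24 h compound treatment of genome-edited SNCA-luciferase HEK-293 cells, live-cell protease substrate GF-AFC read by fluorescence after 30 min; activity scaled between DMSO (0%) and medium-only (-100%), curves Hill-fitted.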
3T3 cytotox: NIH 3T3 cell cytotoxicity | 4.3% of 94,000 active | NIH 3T3 viability, CellTiter-Glo ATP luminescence, 48-72 h | Potency, µM (top dose mostly 96.7 µM), most hits filed as inhibitors; note: nearly all actives have a fitted effect of over 55% in size
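Cells were seeded at 400 per well, treated with pin-transferred compound, and kept 48 or 72 hr at 37 °C before CellTiter-Glo addition and luminescence imaging of cellular ATP.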
FLuc inh: Photinus pyralis luciferase inhibition. AID 1347043. P08659. 2.5% of 76,000 active. purified P. pyralis luciferase, luminescence, biochemical. Potency, µM (highest dose often 115 µM), most hits filed as inhibitors; note: nearly all actives have a fitted effect of over 65% in size
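Biochemical qHTS: compound (6-point titration) added to 10uM D-luciferin plus 10uM ATP in Tris acetate pH 7.5 buffer with Mg, Tween-20 and BSA, then purified enzyme at 10nM; light output imaged.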
SNCA expr inhib: reduces expression of the alpha-synuclein gene; HEK-293 SNCA-luciferase knock-in, luminescence, 24 h; Potency, µM (titrated, usually from 57.2 µM), hits mostly inhibitors; 0.17% of 140,000 active; note: nearly all actives have a fitted effect of over 45% in size
HEK293 tox: cytotoxic compounds in HEK 293 cells | HEK 293 viability, ATP luminescence (CellTiter-Glo), 48-72 h | AID 1345083 | 6.6% of 94,000 active | Potency, µM (doses to about 115 µM), most hits filed as inhibitors; note: nearly all actives have a fitted effect of over 60% in size
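Cytotoxicity was scored by loss of ATP-coupled luminescence (CellTiter-Glo) in HEK 293 cells. Compound treatment ran 48 or 72 hr at 37 degree Celsius, 5% CO2, 95% humidity.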
A number is an active result. Unless noted, calls come from the whole dose curve; as a rule, active = well fitted curve in the direction sought with a large enough effect; inconclusive = small, poorly fitted or top-dose-only effect, or another doubt; inactive = no such curve, though single readings can be large; an effect the other way counts as inactive or inconclusive.

`COc1ccc(CN2C(=O)[C@@H]3C[C@@H](O)CN3C3(CN(C(C)C)C3)C2=O)cc1` gave NPR1 antag inactive, HEK293 viab inactive, 3T3 cytotox inactive, FLuc inh inactive, SNCA expr inhib inactive and HEK293 tox inactive.
Screening O=C(c1ccc2nccnc2c1)N1CCC2(CC1)Nc1ccccc1NC2=O returned NPR1 antag inactive, HEK293 viab inactive, 3T3 cytotox inactive, FLuc inh inactive, SNCA expr inhib inactive and HEK293 tox inconclusive.
COc1ccc(NC(=O)Cc2c[nH]c3ncc(-c4ccccc4)cc23)cc1OC was read as NPR1 antag inconclusive, HEK293 viab inactive, 3T3 cytotox inconclusive, FLuc inh inactive, SNCA expr inhib inactive and HEK293 tox 89.1µM.
For O=C(Cc1c[nH]c2ncc(-c3cccnc3)cc12)Nc1ccccc1 the results were NPR1 antag inactive, HEK293 viab inactive, 3T3 cytotox 25.1µM, FLuc inh inactive, SNCA expr inhib inactive and HEK293 tox inconclusive.
`O=C(NCCc1ccccc1)c1ccc2nnc(-c3cccnc3)n2c1` gave HEK293 viab inactive, 3T3 cytotox inactive, SNCA expr inhib inactive and HEK293 tox inconclusive.
Screening COc1cccc(-c2cc3c(=O)n(CCNC(=O)Cc4ccsc4)ccn3n2)c1 returned NPR1 antag inactive, HEK293 viab inactive, 3T3 cytotox inactive, FLuc inh 28.2µM, SNCA expr inhib inactive and HEK293 tox inconclusive.
Screening Cc1ccccc1C(=O)NC1CCCN(c2cc(-c3ccc(F)cc3)[nH]n2)C1 (stereo not given) returned NPR1 antag inactive, HEK293 viab inactive, 3T3 cytotox inconclusive, FLuc inh inactive, SNCA expr inhib inactive and HEK293 tox inconclusive.
Screening CC(C)NC(=O)c1nc(-c2cccc(C(F)(F)F)c2)c2ccccn12 returned NPR1 antag inactive, HEK293 viab inactive, 3T3 cytotox 89µM, FLuc inh inactive, SNCA expr inhib inactive and HEK293 tox 79µM.
`CN(c1ccccc1)c1ccc2c(n1)CN(Cc1ccc(F)cc1)C(=O)CO2` gave NPR1 antag inconclusive, HEK293 viab inactive, 3T3 cytotox 89µM, FLuc inh 50µM, SNCA expr inhib inactive and HEK293 tox inconclusive.
Screening COc1ncccc1-c1cnc2[nH]cc(CC(=O)Nc3ccccc3)c2c1 returned NPR1 antag inconclusive, HEK293 viab inconclusive, 3T3 cytotox 40µM, FLuc inh inactive, SNCA expr inhib inactive and HEK293 tox inconclusive.
COc1ccc(C(=O)N2CCC(C(=O)N3CCC4(CC3)CC(=O)Nc3ccccc3O4)CC2)cc1 was read as HEK293 viab inactive, 3T3 cytotox inactive, SNCA expr inhib inactive and HEK293 tox inactive.
For CNC(=O)c1cccc(-c2cnc(Nc3cccc(C(F)(F)F)c3)c3c2CCO3)c1 the results were NPR1 antag inconclusive, HEK293 viab inconclusive, 3T3 cytotox 39.8µM, FLuc inh inconclusive, SNCA expr inhib inactive and HEK293 tox 63.1µM.
`CNC(=O)[C@@H]1CN(C(=O)CCc2ccccc2OC)C[C@H]1CO` gave NPR1 antag inactive, HEK293 viab inactive, 3T3 cytotox inactive, FLuc inh inactive, SNCA expr inhib inactive and HEK293 tox inactive.
For O=C(CCc1ccccc1)N1CCCC(n2cc(-c3nc(-c4ccccc4)no3)nn2)C1 (stereo not given) the results were NPR1 antag inconclusive, HEK293 viab inactive, 3T3 cytotox inconclusive, FLuc inh inconclusive, SNCA expr inhib inactive and HEK293 tox 44.7µM.
COc1ccc(C(=O)N2CCCn3nc(C)c(-c4ccccc4Oc4ccccc4)c32)cn1 was read as NPR1 antag inactive, HEK293 viab inconclusive, 3T3 cytotox inconclusive, FLuc inh inactive, SNCA expr inhib inconclusive and HEK293 tox inconclusive.
For C/C=C(\C)C(=O)O[C@H]1C=CC(=O)O[C@H]1/C=C/[C@H](O)[C@@H](C)O the results were HEK293 viab inactive.

Screening data deposited in PubChem by National Center for Advancing Translational Sciences (NCATS).
